Screens (PubChem BioAssay)
ELG1 genotox – qHTS screen for small molecules that induce genotoxicity in human embryonic kidney (HEK293T) cells expressing luciferase-tagged ELG1; HEK293T ELG1-luciferase reporter, luminescence, 16 h; Potency, µM (top dose mostly 46 µM), for the others: at the highest dose activity change, positive = activation, usual class: activators; 1.3% of 330,000 active; AID 504466, 2011; further: % of control where 0% means no effect; nearly all actives have a fitted effect of over 60% in size
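HEK293T cells expressing luciferase-tagged ELG1 were treated with compound or DMSO for 16 hr at 37°C. Luciferase activity was then read after 30 min with ONE-Glo at room temperature; rising signal flags genetic stress.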
SMN2 splice enh – qHTS Assay for Enhancers of SMN2 Splice Variant Expression. 2.8% of 210,000 active. AID 1458, 2008. Potency, µM (series often up to 46.1 µM), inactives show at the highest dose activity change, positive = activation, actives largely listed as activators. HEK293 SMN2-luciferase splicing reporter, luminescence, 30-36 h; further: % of control where 0% means no effect; nearly all actives have a fitted effect of over 55% in size
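HEK293 cells carry an SMN2 […]–luciferase reporter in which exon 7 inclusion puts luciferase in frame. Cells were plated 10-12 h before compound addition, then incubated 30-36 h at 37C. ONE-Glo luminescence was read; sodium butyrate at 4.5 mM final served as control.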
ELG1 DNA repair – qHTS screen for small molecules that inhibit ELG1-dependent DNA repair in human embryonic kidney (HEK293T) cells expressing luciferase-tagged ELG1; HEK293T ELG1-luciferase reporter, luminescence, 16 h; DNA damage induced by 5-fluorouridine; Potency, µM (highest dose often 46.1 µM), inactives show at the top dose activity change, negative = inhibition, hits mostly inhibitors; 2.3% of 330,000 active; further: on the % scale 0 is the no-effect control and ±100 the full control effect; nearly all actives have a fitted effect of over 55% in size
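Luminescence from the luciferase reporter, measured 30 min after ONE-Glo reagent at room temperature, was the read-out. Beforehand, 2,000 cells per well were exposed for 16 hr at 37 °C to 5-fluorouridine together with compound or vehicle.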
NPC1 prom act – qHTS Assay for NPC1 Promoter Activators; Potency, µM (doses to about 9.22 µM), for inactives: at the top dose activation, usual class: activators; Huh7 NPC1 promoter luciferase reporter, 24 h; AID 485313, 2010; 2.4% of 320,000 active; further: % of control where 0% means no effect; nearly all actives have a fitted effect of over 60% in size
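Cells: Huh7 expressing luciferase under the NPC1 promoter, 1500/well. Seeded 2 h, compound added, incubated 24 h at 37 °C. Luciferase reagent, 10 min ambient, then luminescence.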
FLuc counter – qHTS profiling assay for firefly luciferase inhibitor/activator using purifed enzyme and Km concentrations of substrates (counterscreen for miR-21 project); Luciferin 4-monooxygenase (Photinus pyralis), P08659; purified FLuc, Km substrates, luminescence inhibition; Potency, µM (series often up to 57.5 µM), inactives show at the top dose activity change, negative = inhibition, most hits filed as inhibitors; 6.9% of 360,000 active;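 further: plate controls were vehicle for no effect and reference inhibitor for full effect; nearly all actives have a fitted effect of over 55% in size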
Target sequence (P08659 whole entry, looked up): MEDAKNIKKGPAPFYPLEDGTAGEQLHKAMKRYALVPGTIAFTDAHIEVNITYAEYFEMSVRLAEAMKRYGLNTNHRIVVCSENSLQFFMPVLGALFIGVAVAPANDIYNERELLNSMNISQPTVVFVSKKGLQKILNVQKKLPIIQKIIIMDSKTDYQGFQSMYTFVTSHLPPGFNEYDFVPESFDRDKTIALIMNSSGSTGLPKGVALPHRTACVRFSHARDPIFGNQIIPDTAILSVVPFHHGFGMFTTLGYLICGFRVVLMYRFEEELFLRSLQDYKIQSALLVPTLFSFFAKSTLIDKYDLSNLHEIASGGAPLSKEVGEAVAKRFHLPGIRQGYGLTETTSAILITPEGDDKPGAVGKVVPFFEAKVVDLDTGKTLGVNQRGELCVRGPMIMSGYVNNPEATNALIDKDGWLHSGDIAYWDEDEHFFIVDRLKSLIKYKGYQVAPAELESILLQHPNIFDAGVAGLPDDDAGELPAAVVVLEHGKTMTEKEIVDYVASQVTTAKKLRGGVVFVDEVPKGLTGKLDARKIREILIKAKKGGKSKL
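Purified P. pyralis luciferase, 10 nM final, with Km-level 10 uM D-luciferin and 10 uM ATP in 50 mM Tris acetate pH 7.5, 10 mM Mg acetate, 0.01% Tween-20, 0.05% BSA; 6-point qHTS titration about 60 µM downward; luminescence read.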
Rab9 promoter act – qHTS Assay for Rab9 Promoter Activators; Huh7 Rab9 promoter-luciferase reporter, luminescence, 24 h; Potency, µM (highest dose often 9.22 µM), without a hit: at the highest dose activation, negative = inhibition, usual class: activators; 2.8% of 320,000 active; further: % of control where 0% means no effect; nearly all actives have a fitted effect of over 60% in size
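Steps: seed 1500 Huh7 Rab9-luc cells per well, rest 2 h at 37 °C; add compound in DMSO; incubate 24 h; add luciferase reagent, 10 min ambient; read luminescence.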
Starred values were filed as active, the others as inactive; [ ] = dose if it differs, or a comment. Sampled rows, rich in hits. Any-hit rate of the full collection: about 9.4%. The call rests on the fitted dose curve; in most records, active means well fitted curve in the direction sought with a large enough effect; inconclusive means small, poorly fitted or top-dose-only effect, or another doubt; inactive means no such curve, though single readings can be large; an effect the other way counts as inactive or inconclusive. Potency means the concentration at half of the fitted maximal effect.

O=C(Nc1ccccc1)Nc1cccc2ccccc12 was read as ELG1 genotox 0%, ELG1 DNA repair 21%, NPC1 prom act 11%, FLuc counter inconclusive and Rab9 promoter act 19%.
`c1ccc(CN2CCN(c3nc(-c4ccccn4)nc4ccccc34)CC2)cc1` gave ELG1 genotox -10%, SMN2 splice enh -31%, ELG1 DNA repair 8.2µM*, NPC1 prom act 4%, FLuc counter -5% and Rab9 promoter act -17%.
Cc1nc(Nc2ccc3c(c2)OCO3)c2oc3ccccc3c2n1 was read as ELG1 genotox 2%, SMN2 splice enh -14%, ELG1 DNA repair inconclusive, NPC1 prom act 16%, FLuc counter 30µM* and Rab9 promoter act 4%.
`Clc1ccccc1-c1nc(-c2cccnc2)no1` gave SMN2 splice enh 11µM* and FLuc counter 3µM*.
Screening Cc1ccc(OC/C(O)=C(\C#N)c2nc3ccccc3s2)cc1 returned ELG1 genotox -3%, SMN2 splice enh -47%, ELG1 DNA repair -2%, NPC1 prom act 4%, FLuc counter inconclusive and Rab9 promoter act 2%.
COc1cc(NC(=O)c2cc3ccccc3cc2O)c(OC)cc1Cl was read as ELG1 genotox -6%, ELG1 DNA repair inconclusive, NPC1 prom act inconclusive, FLuc counter 9.5µM* and Rab9 promoter act -7%.
For CSc1ncccc1C(=O)Nc1nc2ccc(Oc3ccccc3)cc2s1 the results were ELG1 genotox 0%, SMN2 splice enh 11%, ELG1 DNA repair inconclusive, NPC1 prom act -1%, FLuc counter 24µM* and Rab9 promoter act 0%.
For O=[N+]([O-])c1ccc(-c2cn(-c3ccccc3F)c(=S)[nH]2)cc1 the results were ELG1 genotox 10%, SMN2 splice enh 14%, ELG1 DNA repair inconclusive, NPC1 prom act inconclusive, FLuc counter 1% and Rab9 promoter act 1.4µM*.
Nn1c(SCc2ccccc2F)nnc1-c1cccnc1 was read as ELG1 genotox inconclusive, ELG1 DNA repair inconclusive, NPC1 prom act inconclusive, FLuc counter inconclusive and Rab9 promoter act 2.2µM*.
For COc1cc(OC)cc(-c2cc(N3C(=O)Nc4ccccc4N3O)n[nH]2)c1 the results were ELG1 genotox 2%, SMN2 splice enh -5%, ELG1 DNA repair -7%, NPC1 prom act -5%, FLuc counter -17% and Rab9 promoter act 0%.
`COc1ccc(/C(C)=N\NC(=O)c2ccc3c(c2)OCO3)cc1OC` gave ELG1 genotox 3%, SMN2 splice enh -8%, ELG1 DNA repair inconclusive, NPC1 prom act 1%, FLuc counter inconclusive and Rab9 promoter act 2%.
For COc1ccc(-c2nc3cc(C)ccn3c2NCc2ccc3c(c2)OCO3)cc1 the results were ELG1 genotox 2%, ELG1 DNA repair -15%, NPC1 prom act 15%, FLuc counter 17µM* and Rab9 promoter act inconclusive.
For Cc1cccc(/C=C2\Sc3ccc(C(=O)N4CCC(C(N)=O)CC4)cc3N(C)C2=O)c1 the results were ELG1 genotox -9%, ELG1 DNA repair -17%, NPC1 prom act -20%, FLuc counter 19µM* and Rab9 promoter act -6%.
`O=C(Nc1ccc(CN2CCOCC2)cc1)c1ccc(-c2cc(Cl)ccc2Cl)o1` gave ELG1 genotox -20%, SMN2 splice enh -65%, ELG1 DNA repair 23µM*, NPC1 prom act -2%, FLuc counter inconclusive and Rab9 promoter act -2%.
`CC(C)c1nnc(NC(=O)c2ccc3c(c2)OCO3)s1` gave ELG1 genotox inconclusive, SMN2 splice enh 1µM*, ELG1 DNA repair inconclusive, NPC1 prom act 0.45µM*, FLuc counter 1.3µM* and Rab9 promoter act 0.28µM*.
Cc1ccnc(NC(=O)c2sc3ccccc3c2Cl)c1 was read as ELG1 genotox 0.92µM*, SMN2 splice enh 3.2µM*, ELG1 DNA repair inconclusive, NPC1 prom act 0.1µM*, FLuc counter 0.12µM* and Rab9 promoter act 0.32µM*.
`Cc1ccc2oc3c(c(=O)c2c1)C(c1cccc(O)c1)N(c1ccccn1)C3=O` (centres undefined) gave ELG1 genotox -32%, SMN2 splice enh -43%, ELG1 DNA repair 16µM*, NPC1 prom act -2%, FLuc counter 1% and Rab9 promoter act -2%.
Screening Cc1ccc(C)c(N2CCN(C(=O)c3cc(S(=O)(=O)N4CCCC4)c[nH]3)CC2)c1 returned FLuc counter -2%.
Screening COc1ccc(OC)c(Nc2nc(=O)c3cccnc3s2)c1 returned ELG1 genotox 8%, SMN2 splice enh 3%, ELG1 DNA repair -6%, NPC1 prom act -33%, FLuc counter 17µM* and Rab9 promoter act -14%.
COc1ccc(CCNC(=O)Cc2c(C)c3c(cc(C)c4c(C)coc43)oc2=O)cc1OC was read as SMN2 splice enh -7% and FLuc counter -9%.
For CCN1CCN(c2cc(-c3ccccc3)nc3cc(-c4cccc(F)c4)nn23)CC1 the results were ELG1 genotox -5%, SMN2 splice enh -64%, ELG1 DNA repair 23µM*, NPC1 prom act -8%, FLuc counter 6% and Rab9 promoter act -4%.
`Cc1noc(C)c1CSc1nc2ccccc2c(=O)n1-c1ccccc1` gave ELG1 genotox inconclusive, SMN2 splice enh inconclusive, ELG1 DNA repair -18%, NPC1 prom act -24%, FLuc counter 2% and Rab9 promoter act -33%.
For Cc1ccc(Cl)cc1N1CCN(C(=O)c2ccc3c(Cl)c4c(nc3c2)CCCC4)CC1 the results were SMN2 splice enh -3% and FLuc counter 0%.
`CC1(C(=O)Nc2nc3ccccc3s2)CC1(Br)Br` (centres undefined) gave ELG1 genotox inconclusive, ELG1 DNA repair inconclusive, NPC1 prom act inconclusive, FLuc counter 21µM* and Rab9 promoter act inconclusive.
